# Many of the other results were omitted from the sample, so hits are more common in it than they were.
# Pf Dd2 inh: blocks in vitro growth of P. falciparum Dd2. AID 1347417. hit rate 4.3% among 120,000. P. falciparum Dd2 growth, SYBR Green, 72 h. Potency, µM (titrated, usually from 28.9 µM), for inactives: at the highest dose activity, negative = inhibition, actives largely listed as inhibitors; active = well fitted inhibition curve with a large enough effect;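 note: plate controls were DMSO vehicle for no effect and reference drug for full effect; nearly all actives have a fitted effect of over 65% in size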
#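 Infected erythrocytes (Dd2, 0.3% parasitemia, 2.5% hematocrit final) are added to compound in RPMI-1640/Albumax II medium, grown 72 h at 37C in low oxygen, then lysed with saponin/Triton-X containing SYBR Green and read by fluorescence.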
# Starred values were filed as active, the others as inactive; i = inactive; [ ] = dose if it differs, or a comment. Potency is the fitted concentration of half-maximal effect.
SMILES,Pf Dd2 inh
COc1ccc(NC(=O)Cn2c(-c3ccc(F)cc3)nc(C)cc2=O)cc1,i
Cc1ccccc1Cn1c(=O)n(CC2CCC(C(=O)N3CCC(C)CC3)CC2)c(=O)c2sccc21 (stereo not drawn),11.2µM*
CC(C)Cc1nc(CN2C[C@@H]3CC[C@H](C2)N(Cc2ccccc2)C3)no1,10µM*
CCc1ccccc1N1CC(c2nc3ccccc3n2Cc2cccc(C)c2)CC1=O (stereo not drawn),-96.6%
O=C(c1ccoc1)N1CCN(c2nnc3ccccn23)CC1,-6.6%
COc1nccc(N2CCC(CC(=O)NCc3cccc(OC)c3OC)CC2)n1,i
COc1ccc(-c2ccc3c(c2)C(=O)N2CC[C@H](NC(=O)CSC)[C@H]2C(=O)N3)cc1,i
N#Cc1ccc(C(=O)N2CCOC[C@H](Oc3ccc(C(F)(F)F)cc3)C2)cc1,i
Cc1ccc(S(=O)(=O)c2nc(-c3cccc(C)c3)oc2N2CCN(c3ccccc3)CC2)cc1,10µM*
CCN1CCN(CCNC(=O)C2CCCCC(=O)N2Cc2ccccc2)CC1 (stereo not drawn),-3.4%
CN(C)CCCNC(=O)CC1Sc2ncccc2N(C)C1=O (stereo not drawn),-12.6%
CC(=O)c1ccc(NC(=O)N2C[C@@H]3C[C@H](C2)c2ccc(NC(=O)c4ccco4)c(=O)n2C3)cc1,-14.5%
COCCN1C(=O)N(C2Cc3ccccc3C2)C(=O)C12CCN(Cc1ccc(CO)o1)CC2,-29.7%
O=C(Cc1ccc(Cl)cc1)NC1CCN(c2cc(-c3ccc(F)cc3)[nH]n2)C1 (stereo not drawn),-25.8%
CCOCc1nc(C2CCCN(C(=O)c3ccc(OC)nc3OC)C2)no1 (stereo not drawn),-3.2%
COc1cccc(CC(=O)N2CCC(N3C(=O)C4(CCCCC4)C3c3ccncc3)CC2)c1 (stereo not drawn),i
COc1ccccc1-c1[nH]nc2ncc(-c3ccc(C)cc3)nc12,i
O=C(c1ccc(F)cc1)N1CC(c2nnc(-c3ccncc3)o2)C2(CCOCC2)C1 (stereo not drawn),-20.1%
C=CCn1cc2c3c(cccc31)[C@H](CC(C)C)N[C@H](C(=O)NCc1ccccc1OC)C2,-9.0%[44.1 µM]
Cc1ccccc1NC(=O)c1ccc2nc(Cc3ccccc3)oc2c1,12.3%
Cc1cnc(NC(=O)c2ccc3c(c2)OCCN(C2CCC2)C3)s1,i
O=C(O)c1ccc(NCc2nc3c(n2Cc2ccccc2)C(=O)N(Cc2cccc(Cl)c2)CCN3)cc1,-0.8%
COc1ccc(Cl)cc1NC(=O)c1c(NCc2cccs2)sc2c1CCC(C)C2 (stereo not drawn),12.6µM*
CCOc1ccc(NC(=O)C2CCc3ncc(-c4ccsc4)n3C2)cc1 (stereo not drawn),-9.2%
O=C([C@@H]1C[C@H](F)CN1C(=O)Nc1ccc(Cl)cc1)N1CCCCC1,23.9%
SMILES,Pf Dd2 inh
Cc1cc(C(F)(F)F)nn1CC(=O)N1CCc2n[nH]c(=O)n2CC1,20.5%
NC(=O)CCC[C@H]1NC[C@@H]2C[C@H]1CN(Cc1ccccc1)C2,-24.3%
COc1cccc(CC(=O)N2CCC3(CC2)CC(N(C2CC2)S(C)(=O)=O)CCO3)c1 (stereo not drawn),i
CCN1c2cc(C(=O)NCc3ccc(F)cc3)ccc2C(=O)N2CCCCCC21 (stereo not drawn),i
Cn1nc(C2CCCN(C(=O)NC3CCCC3)C2)n(C2CCCC2)c1=O (stereo not drawn),2.8%
O=C(O)CCC(=O)Nc1sc2c(c1C(=O)Nc1ccccc1)CCCCC2,1.9%
Fc1ccc(CN2CC[C@H](c3nc4cc(Cl)ccc4o3)C2)cc1F,-17.8%[44.1 µM]
COc1cc(C(=O)N2CCc3c([nH]c4ccccc34)C2c2ccc(F)cc2)cc(OC)c1OC (stereo not drawn),4.47µM*
Cc1ccc(-c2nc3cccnc3s2)cc1NC(=O)C(C)C,-21.1%
O=C(c1ccc2c(c1)OCO2)N1CCC2(CN[S+](=O)([O-])c3ccccc3N2)C1 (stereo not drawn),8.6%
COc1ccc(Cl)cc1NC(=O)Cn1c(N2CCC(C)CC2)nc(C)cc1=O,-1.5%
CCC(=O)N1CCc2cc(Br)cc(S(=O)(=O)CCC(=O)Nc3ccc(CC)cc3)c21,-4.9%
COCCC1(NC(=O)C2CC2)CCN(C(=O)c2ccccn2)CC1,-11.0%
O=C1COCCN1C1CCN(Cc2cncs2)CC1,23.0%[44.1 µM]
CC(=O)N1CCCN(C(=O)[C@@H]2Cc3cn(C)c4cccc(c34)[C@H](CC(C)C)N2)CC1,-5.5%[44.1 µM]
CCCCOc1ccc(C2c3c(-c4ccccc4O)n[nH]c3C(=O)N2Cc2ccncc2)cc1OC (stereo not drawn),7.08µM*
O=C(c1cccs1)N1CC(CO)C2(CCNCC2)C1 (stereo not drawn),-6.5%
CCc1ccc(NC(=O)C2CCCN(c3nnc(C)c4c(C)n(-c5ccccc5)nc34)C2)cc1 (stereo not drawn),15.9%
C=CCOC(=O)C1=C(C)N=C2SC=C(CC(=O)NCc3ccc(F)cc3)N2C1c1ccccc1C (stereo not drawn),3.16µM*
c1cnc2nc(-c3ccsc3)[nH]c2c1,-19.1%[44.1 µM]
CCC(=O)N1Cc2ccccc2CC2(CCN(Cc3ccncc3)C2)C1 (stereo not drawn),-23.8%
CC(C)NC(=O)C[C@@H]1c2nc(NC(=O)c3c(F)cccc3F)sc2C[C@@H]2[C@](C)(CO)[C@H](O)CC[C@]21C,-8.2%
CC(=O)N1CCC(C(=O)NCc2nnc3ccc(-c4ccc(C)cc4)nn23)CC1,i
COc1ccc(CNC(=O)c2cc(-c3ccc(Br)s3)nc3ccccc23)cc1,232.4%[5.79 µM]
Cc1ccc(N2C(=O)c3n[nH]c(C)c3C2c2ccc(C(C)C)cc2)cc1 (stereo not drawn),i
SMILES,Pf Dd2 inh
COc1ccc(C(C)=O)cc1CSc1nc(Nc2ccc(F)c(F)c2)c2ccccc2n1,11.2µM*
CCC(C)OC(=O)/C(C#N)=C\c1ccc(-c2ccccc2Cl)o1 (stereo not drawn),79.2%
CCN(CC1CCCN(CCc2cccc(OC)c2)C1)C(=O)c1cc(C)no1 (stereo not drawn),10µM*
CCC(=O)N1C2CCCC1CC(=O)C2,5.8%[44.1 µM]
CC(C)(C)OC(=O)N1CC(Nc2ccc(O)cc2)C1,11.2µM*
C=CCn1cc2c3c(cccc31)[C@H](CC(C)C)N[C@H](C(=O)N1CCOCC1)C2,i
CN1CCc2nc3sc(C(=O)Nc4ccccc4C(F)(F)F)c(N)c3cc2C1,8.91µM*
CC(C)c1nc2c(c(-c3ccc(Cl)cc3)n1)CCN(C(=O)c1ccc(C(F)(F)F)cc1)CC2,10µM*
Cc1occc1C(=O)N1C[C@@H](COc2ccccc2)[C@H](C(N)=O)C1,0.3%
CCOc1ccccc1C(=O)Nc1ccc2nc3c(c(Nc4ccc(OC)c(OC)c4)c2c1)CCCC3,1.12µM*
CN(C)c1ccc(CN2CCn3c(nn(-c4ccc(F)cc4F)c3=O)C2)cc1,-5.0%
COC(=O)c1ccccc1NC(=O)CSc1n[nH]c(C)n1,53.5%
COc1ccc(C[C@H](NC(=O)[C@@H]2C[C@H](NC(=O)Nc3cccc(SC)c3)CN2C(=O)c2cccn2C)C(N)=O)cc1,1.0%
Cn1cc([C@@H](NC(=O)CCc2c[nH]c3ccccc23)C2CC(O)C2)cn1 (stereo partly drawn),-2.5%
COC(=O)c1ccccc1N(C)S(=O)(=O)c1cc2c3c(c1)CC(=O)N3CCC2,7.94µM*
Cc1ccc(CNC(=O)CCCCn2c(=O)c3ccccc3n(Cc3ccc(C)cc3)c2=O)cc1,i
